Reference: the supplement of paper PMC3334620
Whole data set: some 33,000 sequences, median “E-score (-0.5 to 0.5)” near -0.032, cut for the highest 2% near 0.36. Shown is part of a subset that was picked to be rich in the highest values.

Molecular target: T1, Sko1 (UniProt Q02100)
T1 sequence: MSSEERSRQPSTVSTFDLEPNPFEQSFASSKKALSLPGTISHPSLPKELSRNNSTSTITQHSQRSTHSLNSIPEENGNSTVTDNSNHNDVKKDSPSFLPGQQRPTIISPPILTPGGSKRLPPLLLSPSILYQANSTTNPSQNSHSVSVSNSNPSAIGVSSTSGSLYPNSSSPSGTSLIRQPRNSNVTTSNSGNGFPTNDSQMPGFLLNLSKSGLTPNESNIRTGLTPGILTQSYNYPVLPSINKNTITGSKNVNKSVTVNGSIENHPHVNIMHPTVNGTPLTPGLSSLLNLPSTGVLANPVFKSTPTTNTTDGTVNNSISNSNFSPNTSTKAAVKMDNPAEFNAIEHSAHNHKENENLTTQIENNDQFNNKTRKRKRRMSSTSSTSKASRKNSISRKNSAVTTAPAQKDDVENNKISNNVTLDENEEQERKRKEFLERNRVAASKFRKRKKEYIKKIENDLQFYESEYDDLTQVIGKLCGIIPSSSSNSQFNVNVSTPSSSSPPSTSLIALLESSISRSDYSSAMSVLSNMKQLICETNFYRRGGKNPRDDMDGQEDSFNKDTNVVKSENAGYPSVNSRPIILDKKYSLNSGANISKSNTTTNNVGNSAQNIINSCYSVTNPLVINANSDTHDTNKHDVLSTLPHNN
Test: PBM E-score (8-mer binding enrichment) (E-score (-0.5 to 0.5)); higher = stronger / more preferred TF binding
Conditions: protein concentration: 200 nM; construct: GST-full length
Method: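 Universal 'all 10-mer' protein binding microarrays (Agilent AMADID 015681) probed with GST-tagged S. cerevisiae TFs (full-length or DBD) made by in vitro transcription/translation (PURExpress), about 100-200 nM. Bound TF was detected with fluorescent anti-GST. Each ungapped 8-mer (which stands for itself and its reverse complement) is scored by the PBM enrichment score (E-score), a modified Wilcoxon-Mann-Whitney statistic from -0.5 to +0.5, computed with the Universal PBM Analysis Suite. Scale: above 0.35 generally sequence-specific binding.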

| Sequence | PBM E-score |
| --- | --- |
| CGTACGAA | 0.269 |
| ACGTATGC | 0.458 |
| AGCACGTC | 0.309 |
| CTACATCC | -0.0667 |
| ACTGGTAT | -0.17 |
| AGTTGGTG | -0.0352 |
| ACTTTCAA | 0.0541 |
| GACGGTAC | 0.171 |
| AGGCAGTA | -0.129 |
| GTGTCGTA | 0.312 |
| GGTAACTA | 0.0515 |
| AGTATGAG | 0.129 |
| ACGTAGGA | 0.446 |
| ATCACGCG | 0.254 |
| ACGTGGAC | 0.33 |
| AAGGTGCT | -0.238 |
| ATGTCAAG | 0.187 |
| GCGTAAAC | 0.281 |
| CCCGTAAA | -0.102 |
| AATACGCA | 0.407 |
| GCGTCAAC | 0.302 |
| CTACGTCC | 0.298 |
| GGAAATAC | 0.148 |
| ACTCGTCC | 0.0764 |
| GAGCGTAA | 0.218 |

| Sequence | PBM E-score |
| --- | --- |
| CACAGTCA | -0.095 |
| CCGCGGGA | -0.201 |
| GCCGTCAC | 0.166 |
| ACCTGCAT | -0.13 |
| GGACGTTA | 0.251 |
| AGTATTAC | 0.331 |
| AATGATGT | 0.427 |
| CCTGACGC | 0.0655 |
| AAGTATAT | 0.118 |
| CGCAAGCA | 0.0501 |
| CAACGTTA | 0.257 |
| ACGTAACG | 0.469 |
| ACGTGACC | 0.292 |
| CCTGGTAA | -0.124 |
| ATGTCATA | 0.41 |
| AGTAAGAG | -0.117 |
| AAGTAGGC | -0.0531 |
| GGACACTA | -0.125 |
| ACCGTACA | 0.0593 |
| GTACATGA | 0.184 |
| ATTGGAGA | 0.0978 |
| GATTACCC | -0.0418 |
| ACTTAAGC | 0.032 |
| CATTGGTC | -0.282 |
| CTACGAAC | 0.0886 |

| Sequence | PBM E-score |
| --- | --- |
| AAACAGCC | -0.17 |
| CGTGCGTC | 0.388 |
| CCACGCCC | -0.165 |
| AGGTCCAT | 0.0213 |
| CCATTACA | 0.089 |
| TAGCTACA | 0.13 |
| GCGTCCAC | -0.0966 |
| ATTTCGTC | 0.343 |
| ATACGTGA | 0.426 |
| ATGTCACA | 0.324 |
| GGGCAGAC | -0.242 |
| GAGACGAA | -0.0289 |
| AATGGCGC | -0.0228 |
| TACGTGCA | 0.423 |
| AGTGCGTC | 0.225 |
| AACGTCGG | 0.182 |
| CGACGTGC | 0.22 |
| ACGTCTTG | 0.39 |
| AGGCCCAT | -0.288 |
| AGTCGTAT | 0.0845 |
| CTGCTGAC | 0.0145 |
| CATACGCC | 0.182 |
| CGGCCTAG | -0.324 |
| ACAATACG | 0.386 |
| CGGACGTA | 0.353 |

| Sequence | PBM E-score |
| --- | --- |
| AGGCGCGG | -0.242 |
| AACGTGCA | 0.191 |
| CCGTATTC | 0.0573 |
| CGTAATCC | 0.405 |
| AATGGCGG | -0.3 |
| ATGACATG | 0.357 |
| GTAGTTGA | 0.173 |
| AGAACCAG | -0.306 |
| ACAAACCA | -0.0895 |
| CAAGTCTA | -0.0923 |
| ACGTCGAT | 0.432 |
| ACCGTAAT | 0.201 |
| AAACAAGG | -0.131 |
| ATGCCGTG | -0.111 |
| CACGTTGA | 0.25 |
| ACGTTACG | 0.428 |
| AAGCGTCA | 0.353 |
| CGTTCTAA | 0.131 |
| AACGTTCT | 0.167 |
| AGATTACG | 0.459 |
| GCGATGAA | -0.0296 |
| AACATACG | 0.387 |
| TTACGGAA | 0.246 |
| ATCATACG | 0.365 |
| AACTACGC | 0.305 |

| Sequence | PBM E-score |
| --- | --- |
| CTACGGAG | -0.193 |
| ACTAAAGG | -0.0392 |
| AGGTGTAT | 0.075 |
| CTTCAATA | 0.197 |
| CTCGTCTC | -0.19 |
| AATTACAT | 0.375 |
| TGACGACA | 0.467 |
| CACGTCAA | 0.426 |
| GGATGCAC | -0.16 |
| CCGCGTAA | 0.318 |
| ACGATTCG | 0.059 |
| ATGACGCC | 0.449 |
| CTCGTAAC | 0.253 |
| GTCACGTA | 0.421 |
| ACACGTGA | 0.415 |
| AATCGTTA | 0.23 |
| GTCATCAC | 0.368 |
| ACGCGTCT | 0.192 |
| CACGTCGC | 0.235 |
| GCGTACCA | 0.138 |
| CACGTTTA | 0.321 |
| CACTTACA | 0.164 |
| GGTGACCA | -0.137 |
| CACGTTAG | 0.2 |
| CTGTCGGC | -0.148 |

| Sequence | PBM E-score |
| --- | --- |
| GTACGTAA | 0.487 |
| CTACGAAG | -0.0419 |
| CACGTAAA | 0.437 |
| CAACGTGA | 0.182 |
| GTCGTCAC | 0.41 |
| CCGTCAGA | -0.0558 |
| CTACGTTC | 0.272 |
| AACCATAT | 0.119 |
| GGACGTCA | 0.466 |
| GCGTAAGC | 0.294 |
| AACCCAGC | -0.247 |
| CTACGTAG | 0.449 |
| GCGTTATA | 0.194 |
| CCTTTTAC | -0.0204 |
| ACATACGC | 0.28 |
| CGCAGTAC | 0.118 |
| AGCGTCAG | 0.154 |
| CGCATACC | 0.0198 |
| AGTACATA | 0.00479 |
| CATCGTCA | 0.395 |
| CTTGCGTA | 0.423 |
| CTCGCGTA | 0.212 |
| GAGTATAC | 0.192 |
| GCGGGTAC | -0.0713 |
| CTACATAA | 0.194 |

| Sequence | PBM E-score |
| --- | --- |
| CGTACATC | 0.244 |
| CCTGACGA | 0.24 |
| CGTAATTA | 0.439 |
| AGTATACG | 0.267 |
| ACGTGTCC | 0.318 |
| AGTTACGC | 0.317 |
| AGGCACAA | -0.0774 |
| GACCTCGC | -0.122 |
| GGTCATGA | 0.111 |
| AAATGACC | 0.0951 |
| ATAACGAA | 0.268 |
| ACGCCCTC | -0.134 |
| ATGCGTCA | 0.467 |
| AGAACGTG | 0.246 |
| ACGCCACC | 0.0629 |
| CAGAACTC | -0.0896 |
| CCGTAGTA | -0.0427 |
| ACGCACGA | 0.295 |
| ACATCCGG | -0.227 |
| CGACGTCC | 0.169 |
| CTTCGTCC | -0.226 |
| AGACGTCG | 0.21 |
| GCGTAACC | 0.328 |
